Data taken from PubChem BioAssay (NCATS).
Records with an inconclusive call do not appear. Calls of active or inactive are those of the source. Unless noted, calls follow the shape of the dose curve; as a rule, active = well fitted curve in either direction with a large enough effect (not every such curve was filed as active); inconclusive = small, poorly fitted or top-dose-only effect, or another doubt; inactive = flat fitted curve, though single readings scatter.

How the values were obtained:
[1] = target: Lysosomal acid glucosylceramidase (Homo sapiens) (UniProt P04062); assay: Glucocerebrosidase-p2 (AID 348; in the data active = potency below about 10 µM; also: potency is read from the fitted curve at half-maximal effect); conditions: purified GBA, blue fluorogenic substrate, 40 min
Lysosomal acid glucosylceramidase (Homo sapiens), sequence (P04062 whole entry, looked up): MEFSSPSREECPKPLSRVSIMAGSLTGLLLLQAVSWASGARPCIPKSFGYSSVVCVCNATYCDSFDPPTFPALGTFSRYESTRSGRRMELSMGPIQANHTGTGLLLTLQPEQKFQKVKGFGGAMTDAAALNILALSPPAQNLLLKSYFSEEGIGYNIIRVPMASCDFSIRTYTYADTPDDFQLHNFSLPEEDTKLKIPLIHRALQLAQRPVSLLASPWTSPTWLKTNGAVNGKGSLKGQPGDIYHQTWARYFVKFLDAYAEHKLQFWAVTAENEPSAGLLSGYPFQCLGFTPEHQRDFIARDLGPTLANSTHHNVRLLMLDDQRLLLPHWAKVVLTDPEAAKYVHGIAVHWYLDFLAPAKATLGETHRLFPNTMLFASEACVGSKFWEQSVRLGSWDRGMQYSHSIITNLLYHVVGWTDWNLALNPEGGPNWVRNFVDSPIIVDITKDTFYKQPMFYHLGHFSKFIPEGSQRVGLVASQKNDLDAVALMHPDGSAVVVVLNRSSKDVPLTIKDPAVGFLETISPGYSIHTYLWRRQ
How it was run: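 Normal human glucocerebrosidase (0.2 nM) with blue fluorogenic substrate (80 uM final) in citrate/phosphate pH 5.9 with 10mM sodium taurocholate, 0.01% tween-20; 40 min RT, NaOH/glycine stop; fluorescence Ex 365/Em 440; AC50 from a titration from 0.6 nM upwards.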

[2] = AP1 Signaling Pathway (AID 357); conditions: ME-180 AP-1-bla reporter, EGF-induced, beta-lactamase ratio, 5 h; at 7.69 µM (top of the series) unless noted;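 also: ME-180 reporter cells stimulated with EGF at its EC50 level; % is scaled to controls: 0 for no effect and ±100 for the full control effect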
How it was run: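 Cells are seeded overnight, exposed to compound titrations and an EC50 level of EGF for 5 hours at 37 °C, then loaded with CCF4 dye for 2.5 hours. Beta-lactamase activity under the AP-1 element is read as a blue/green ratio.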

[3] = Stat Signaling Pathway (AID 446); conditions: ME-180 (cervical carcinoma) SIE beta-lactamase reporter, IL-6 stimulated, 5 h; at 7.69 µM (top of the series) unless noted;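 also: ME-180 cervical cancer cells given 40 pM IL-6 alongside compound; SIE-controlled beta-lactamase reporter measured as 460/530 nm FRET emission ratio; % is scaled to controls: 0 for no effect and ±100 for the full control effect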
How it was run: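 Emission at 460 and 530 nm (excitation 405 nm) reports SIE-controlled beta-lactamase in ME-180 cells. Cells received compound with 40 pM IL-6 for 5 hrs at 37 C; data scaled between 300 pM IL-6 and 125 nM JAK-inhibitor controls.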

[4] = target: Glucocorticoid receptor (Homo sapiens) (UniProt P04150); assay: GR-GFP Redistribution (AID 450;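 active = compounds whose dose series gives a full or clear partial fitted curve of increased nuclear translocation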; also: potency is read from the fitted curve at half-maximal effect); conditions: U2OS GR-GFP nuclear translocation, laser cytometry, 2 h
Glucocorticoid receptor (Homo sapiens), sequence (P04150 whole entry, looked up, the tested form may be a part): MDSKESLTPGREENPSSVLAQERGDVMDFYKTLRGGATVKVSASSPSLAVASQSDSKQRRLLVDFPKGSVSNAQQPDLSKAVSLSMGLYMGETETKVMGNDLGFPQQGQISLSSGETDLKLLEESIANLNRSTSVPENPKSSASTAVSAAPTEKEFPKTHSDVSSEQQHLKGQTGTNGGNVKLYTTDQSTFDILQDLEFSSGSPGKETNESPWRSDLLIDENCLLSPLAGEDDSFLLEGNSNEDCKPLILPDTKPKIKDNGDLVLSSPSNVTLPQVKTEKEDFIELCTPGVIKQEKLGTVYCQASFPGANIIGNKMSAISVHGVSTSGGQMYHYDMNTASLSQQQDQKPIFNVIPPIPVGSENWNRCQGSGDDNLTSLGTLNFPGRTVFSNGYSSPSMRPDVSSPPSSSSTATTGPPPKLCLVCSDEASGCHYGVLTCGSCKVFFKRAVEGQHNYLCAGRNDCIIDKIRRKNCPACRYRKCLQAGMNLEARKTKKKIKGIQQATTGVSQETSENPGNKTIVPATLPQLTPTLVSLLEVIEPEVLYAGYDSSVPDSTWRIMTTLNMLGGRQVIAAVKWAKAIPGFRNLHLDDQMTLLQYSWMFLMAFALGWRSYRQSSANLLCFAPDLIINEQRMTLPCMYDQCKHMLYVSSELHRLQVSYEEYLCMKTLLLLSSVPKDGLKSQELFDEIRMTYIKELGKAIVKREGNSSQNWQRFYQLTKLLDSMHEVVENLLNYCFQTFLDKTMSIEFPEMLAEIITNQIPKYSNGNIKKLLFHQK

[5] = target: Glucocorticoid receptor (Homo sapiens) (UniProt P04150); assay: GR-EFC Redistribution (AID 451; calls by dose curve; also: potency is read from the fitted curve at half-maximal effect); conditions: CHO-K1 GR-EFC translocation, beta-gal luminescence, 2 h
How it was run: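 CHO-K1 cells expressing nuclear EA and GR-ED fragments of b-gal; compounds titrated up to 46 uM final, 2 h at 37 C. GR nuclear translocation read as complemented b-gal luminescence after 1 h RT detection.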

[6] = target: Mitogen-activated protein kinase 10 (Mus musculus) (UniProt Q61831); assay: JNK3 AlphaScreen Assay (AID 530); conditions: JNK3 lysate, c-Jun phosphorylation; series mostly up to 57.1 µM;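 also: kinase came from lysate of stimulated human HepG2 cells; signal reports phosphorylation of biotinylated GST-cJun 1-79 at Ser73 with 10 µM ATP; % is scaled to controls: 0 for no effect and ±100 for the full control effect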
How it was run: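 HepG2 lysate (IL-1b/TNFa pre-activated) + biotin-GST-cJun 1-79 + anti-pSer73 cJun; cpd titration, 15 min RT; ATP 10 uM start; Tris pH 7.6, MgCl2, DTT, vanadate; beads in EDTA buffer; AlphaScreen.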

[7] = target: 3',5'-cyclic-AMP phosphodiesterase 4B (Homo sapiens) (UniProt Q07343); assay: qHTS Assay for Inhibitors of PDE-IV (AID 607; active = well fitted activation curve with a large enough effect in the main read-out, with a control signal flat, not every such curve was filed as active; also: % of control where 0% means no effect); conditions: HEK293 ACTOne CNG channel cells, membrane potential fluorescence; series mostly up to 22.9 µM
3',5'-cyclic-AMP phosphodiesterase 4B (Homo sapiens), sequence (Q07343 whole entry, looked up): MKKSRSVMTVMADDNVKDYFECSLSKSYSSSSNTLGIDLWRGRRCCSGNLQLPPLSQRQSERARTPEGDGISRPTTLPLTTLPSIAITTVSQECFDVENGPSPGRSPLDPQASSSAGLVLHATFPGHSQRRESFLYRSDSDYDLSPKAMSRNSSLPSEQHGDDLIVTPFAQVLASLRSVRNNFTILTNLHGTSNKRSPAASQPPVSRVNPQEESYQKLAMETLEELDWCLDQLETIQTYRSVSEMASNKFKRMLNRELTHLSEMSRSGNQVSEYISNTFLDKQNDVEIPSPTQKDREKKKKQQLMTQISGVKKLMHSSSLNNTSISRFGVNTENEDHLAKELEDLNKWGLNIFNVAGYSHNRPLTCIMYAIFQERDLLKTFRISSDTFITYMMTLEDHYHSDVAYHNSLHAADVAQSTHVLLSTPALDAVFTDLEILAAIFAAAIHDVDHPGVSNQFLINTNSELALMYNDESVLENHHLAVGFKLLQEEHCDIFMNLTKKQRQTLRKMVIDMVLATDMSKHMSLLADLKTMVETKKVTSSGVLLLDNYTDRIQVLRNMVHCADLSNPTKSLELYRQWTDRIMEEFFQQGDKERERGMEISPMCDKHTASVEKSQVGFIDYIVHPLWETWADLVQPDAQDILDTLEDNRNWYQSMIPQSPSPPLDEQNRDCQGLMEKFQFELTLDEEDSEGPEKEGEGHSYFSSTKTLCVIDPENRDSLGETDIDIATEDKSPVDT
How it was run: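 The readout is membrane depolarisation from a cAMP-sensing CNG channel, detected with a potential dye at ex 535/em 590. Cells were HEK293-derived (endogenous PDE-IV) at 1000 cells/well, titrated up to 22.9 uM final.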

[8] = NFAT Signaling Pathway (AID 444); conditions: Jurkat NFAT-bla M1, carbachol, beta-lactamase ratio, 5 h; at 7.69 µM (top of the series) unless noted;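 also: carbachol stimulus at about its EC50 of 1 µM final; % is scaled to controls: 0 for no effect and ±100 for the full control effect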
How it was run: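 Jurkat cells with NFAT-driven β-lactamase reporter and co-expressed M1 receptor, stimulated with carbachol (final 1 uM, ~EC50), compound titration, 5 h at 37 °C. CCF4 loaded 1 h at RT; 460/530 nm ratio gave %activity and AC50.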

[9] = target: Cytochrome P450 1A2 (Homo sapiens) (UniProt P05177); assay: p450-cyp1a2 (AID 410; calls by dose curve;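 also: -100% = full effect of reference inhibitor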); conditions: recombinant CYP1A2, luciferin-ME demethylation, luminescence; series mostly up to 11.4 µM
Cytochrome P450 1A2 (Homo sapiens), sequence (P05177 whole entry, looked up): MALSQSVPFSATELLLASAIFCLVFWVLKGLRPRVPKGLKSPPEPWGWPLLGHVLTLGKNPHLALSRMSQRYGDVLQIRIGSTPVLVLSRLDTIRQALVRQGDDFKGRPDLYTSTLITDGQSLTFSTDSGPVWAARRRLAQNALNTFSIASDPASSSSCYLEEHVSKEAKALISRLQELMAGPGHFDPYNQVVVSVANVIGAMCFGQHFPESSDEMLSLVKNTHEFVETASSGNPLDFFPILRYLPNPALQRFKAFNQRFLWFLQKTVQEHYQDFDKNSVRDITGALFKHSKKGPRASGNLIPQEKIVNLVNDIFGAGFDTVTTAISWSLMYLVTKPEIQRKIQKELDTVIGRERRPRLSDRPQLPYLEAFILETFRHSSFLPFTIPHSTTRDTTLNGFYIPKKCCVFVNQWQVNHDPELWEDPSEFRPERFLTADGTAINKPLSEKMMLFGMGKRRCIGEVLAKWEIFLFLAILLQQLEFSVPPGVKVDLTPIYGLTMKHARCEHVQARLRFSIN
How it was run: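 Read-out is luminescence from luciferin produced by CYP1A2 demethylation of Luciferin-ME (100uM, at Km). Detection reagent stopped the 60 min NADPH-dependent reaction; signals were normalized to 57 uM furafylline.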

[10] = target: Cytochrome P450 2D6 (Homo sapiens) (UniProt P10635); assay: qHTS Assay for Inhibitors and Substrates of Cytochrome P450 2D6 (AID 891; active = well fitted curve in the direction sought with a large enough effect; an effect the other way counts as inactive or inconclusive; also: potency is read from the fitted curve at half-maximal effect; nearly all actives have a fitted effect of over 60% in size); conditions: recombinant CYP2D6, luciferin-ME EGE luminescence; series mostly up to 11.4 µM
How it was run: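 Luminescent read-out of luciferin formed by 5 nM human CYP2D6 demethylating 30 uM Luciferin-ME EGE (Km level) over 60 min at room temperature after NADPH regeneration addition. Data normalized to full inhibition by 1.43 uM quinidine.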

[11] = target: Guanine nucleotide-binding protein G(i) subunit alpha-1 (Homo sapiens) (UniProt P63096); assay: qHTS Assay for Inhibitors of RGS12 GoLoco Motif Activity (Green Fluorophore) (AID 879; active = well fitted curve in the direction sought with a large enough effect; an effect the other way counts as inactive or inconclusive;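 also: 0% = labeled peptide with Gαi1 and full inhibition = labeled peptide alone without protein; negative values mean loss of peptide binding seen as reduced polarization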); conditions: Galphai1/FITC-RGS12 GoLoco peptide, fluorescence polarization; series mostly up to 57.1 µM
Guanine nucleotide-binding protein G(i) subunit alpha-1 (Homo sapiens), sequence (P63096 whole entry, looked up): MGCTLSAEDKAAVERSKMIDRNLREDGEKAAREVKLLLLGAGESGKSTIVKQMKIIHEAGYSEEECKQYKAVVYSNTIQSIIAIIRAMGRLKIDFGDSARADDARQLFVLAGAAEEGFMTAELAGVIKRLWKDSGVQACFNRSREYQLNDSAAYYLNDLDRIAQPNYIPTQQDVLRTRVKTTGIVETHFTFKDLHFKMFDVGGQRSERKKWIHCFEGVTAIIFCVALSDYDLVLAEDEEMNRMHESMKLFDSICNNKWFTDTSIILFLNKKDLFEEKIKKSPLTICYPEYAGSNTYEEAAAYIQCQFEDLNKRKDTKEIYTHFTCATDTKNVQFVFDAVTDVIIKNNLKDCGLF
How it was run: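 A drop in FITC polarization marked displacement of the FITC-tagged RGS12 GoLoco peptide (10 nM) from Gαi1 (50 nM). Compounds were incubated 10 min at room temperature in Tris pH 7.5 buffer containing 150 mM NaCl, 0.1 mM GDP and 0.05% NP40; unlabeled peptide titration served as control.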

[12] = target: Cytochrome P450 2C9 (Homo sapiens) (UniProt P11712); assay: qHTS Assay for Inhibitors and Substrates of Cytochrome P450 2C9 (AID 883; active = well fitted curve in the direction sought with a large enough effect; an effect the other way counts as inactive or inconclusive; also: % is scaled to controls: 0 for no effect and ±100 for the full control effect; nearly all actives have a fitted effect of over 60% in size); conditions: recombinant CYP2C9, luciferin-H luminescence, 60 min; series mostly up to 57.1 µM
Cytochrome P450 2C9 (Homo sapiens), sequence (P11712 whole entry, looked up): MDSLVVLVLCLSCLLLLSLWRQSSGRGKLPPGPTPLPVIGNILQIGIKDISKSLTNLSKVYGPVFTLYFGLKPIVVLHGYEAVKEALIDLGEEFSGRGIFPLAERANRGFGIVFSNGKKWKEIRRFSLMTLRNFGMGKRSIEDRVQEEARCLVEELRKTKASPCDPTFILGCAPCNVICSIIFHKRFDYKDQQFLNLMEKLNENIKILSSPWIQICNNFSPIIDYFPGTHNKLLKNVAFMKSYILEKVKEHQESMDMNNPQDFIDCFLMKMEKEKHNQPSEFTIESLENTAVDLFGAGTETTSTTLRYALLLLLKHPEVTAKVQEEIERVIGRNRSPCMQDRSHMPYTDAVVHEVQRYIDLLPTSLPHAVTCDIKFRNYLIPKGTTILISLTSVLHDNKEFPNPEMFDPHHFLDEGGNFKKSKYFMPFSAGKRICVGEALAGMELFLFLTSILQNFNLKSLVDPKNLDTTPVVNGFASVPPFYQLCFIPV
How it was run: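 10nM CYP2C9 + 100uM Luciferin-H (=KM), 25mM KPO4; cpd 10 min 37C; NADPH regen, 60 min 37C; stop/detect with P450 Glo-Buffer 20 min; luminescence. Norm. to 57uM sulphaphenazole as full inhibition.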

[13] = target: Cytochrome P450 3A4 (Homo sapiens) (UniProt P08684); assay: qHTS Assay for Inhibitors and Substrates of Cytochrome P450 3A4 (AID 884; active = well fitted curve in the direction sought with a large enough effect; an effect the other way counts as inactive or inconclusive; also: % is scaled to controls: 0 for no effect and ±100 for the full control effect; nearly all actives have a fitted effect of over 50% in size); conditions: recombinant CYP3A4, Luciferin-PPXE luminescence; series mostly up to 57.1 µM
Cytochrome P450 3A4 (Homo sapiens), sequence (P08684 whole entry, looked up): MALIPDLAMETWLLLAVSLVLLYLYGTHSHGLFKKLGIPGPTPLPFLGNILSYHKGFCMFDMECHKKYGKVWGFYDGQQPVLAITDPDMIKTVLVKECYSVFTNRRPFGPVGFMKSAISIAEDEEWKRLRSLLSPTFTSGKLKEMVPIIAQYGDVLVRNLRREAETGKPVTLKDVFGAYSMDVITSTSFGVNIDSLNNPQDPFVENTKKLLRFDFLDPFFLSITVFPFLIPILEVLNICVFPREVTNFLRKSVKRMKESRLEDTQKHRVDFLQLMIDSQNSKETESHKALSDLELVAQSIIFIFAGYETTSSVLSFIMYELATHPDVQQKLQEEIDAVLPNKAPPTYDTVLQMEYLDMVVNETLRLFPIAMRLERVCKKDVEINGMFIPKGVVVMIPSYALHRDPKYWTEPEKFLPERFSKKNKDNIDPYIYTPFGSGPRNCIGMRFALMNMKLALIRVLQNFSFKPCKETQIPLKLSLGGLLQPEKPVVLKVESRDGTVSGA
How it was run: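 Luminescent readout of luciferin produced by CYP3A4 (20 nM) dealkylation of Luciferin-PPXE, 25 uM (its KM). NADPH-driven reaction ran 60 min at RT after 10 min compound preincubation; data scaled to 57 uM ketoconazole as 100% inhibition.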

[14] = qHTS Assay for Identification of Small Molecule Agonists for Thrombopoietin (TPO) Signaling Pathway (AID 917; active = well fitted curve in the direction sought with a large enough effect; an effect the other way counts as inactive or inconclusive; also: % is scaled to controls: 0 for no effect and ±100 for the full control effect); conditions: TPO signaling pathway reporter cells, agonist qHTS; series mostly up to 38.5 µM
How it was run: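 Luciferase reporter (Glycoprotein IIb promoter) in IL-3-deprived Ba/F3 cells carrying human TPO receptor; compounds co-added with 26 pM TPO, incubated 24 h, 37 C. Steadylite luminescence measured after 10 min.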

[15] = target: Muscarinic acetylcholine receptor M1 (Rattus norvegicus) (UniProt P08482); assay: qHTS Assay for Antagonists of Acetylcholine Muscarinic M1 Receptor: Measurement of IP-One Response (AID 944; active = well fitted curve in the direction sought with a large enough effect; an effect the other way counts as inactive or inconclusive; also: nearly all actives have a fitted effect of over 75% in size); conditions: CHO-M1 cells, IP-One HTRF, antagonist mode; series mostly up to 46.1 µM
Muscarinic acetylcholine receptor M1 (Rattus norvegicus), sequence (P08482 whole entry, looked up): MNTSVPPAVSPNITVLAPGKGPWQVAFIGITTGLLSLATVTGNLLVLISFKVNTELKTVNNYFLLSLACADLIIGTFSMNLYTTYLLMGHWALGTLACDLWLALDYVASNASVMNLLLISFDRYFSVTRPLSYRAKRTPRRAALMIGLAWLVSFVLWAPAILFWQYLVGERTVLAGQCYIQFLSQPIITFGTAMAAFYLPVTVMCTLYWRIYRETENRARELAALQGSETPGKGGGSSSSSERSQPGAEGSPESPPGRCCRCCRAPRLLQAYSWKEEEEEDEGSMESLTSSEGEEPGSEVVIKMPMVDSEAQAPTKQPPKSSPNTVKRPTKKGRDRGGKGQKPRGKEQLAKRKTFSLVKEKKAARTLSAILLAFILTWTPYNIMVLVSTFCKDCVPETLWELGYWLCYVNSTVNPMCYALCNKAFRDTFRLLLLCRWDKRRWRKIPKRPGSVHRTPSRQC
How it was run: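 Antagonism was measured as loss of carbachol-driven (EC80) IP1 accumulation in CHO cells carrying rat M1, using a homogeneous IP-One TR-FRET kit read at 620 and 665 nm.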

[16] = target: Pyruvate kinase (Leishmania mexicana) (UniProt Q27686); assay: qHTS Validation Assay for Inhibitors of Leishmania Mexicana Pyruvate Kinase (AID 945; active = well fitted curve in the direction sought with a large enough effect; an effect the other way counts as inactive or inconclusive;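 also: 0% = DMSO only neutral control wells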); conditions: purified L. mexicana pyruvate kinase, enzyme activity, E451W mutant enzyme; series mostly up to 57.5 µM
How it was run: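 Pyruvate kinase activity of E451W LmPYK (0.2 nM) was followed as ATP output after 1 h at room temperature with 0.5 mM PEP and 0.1 mM ADP, detected by PKLight luminescence.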

[17] = target: Pyruvate kinase PKM (Homo sapiens) (UniProt P14618); assay: qHTS Assay for Activators of Human Muscle Pyruvate Kinase (AID 954; active = well fitted curve in the direction sought with a large enough effect, not every such curve was filed as active;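 also: 0% = uninhibited enzyme and -100% = no enzyme or full thiadiazolimine inhibition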); conditions: purified human muscle pyruvate kinase, luciferase-coupled luminescence, 1 h; series mostly up to 57.5 µM
Pyruvate kinase PKM (Homo sapiens), sequence (P14618 whole entry, looked up): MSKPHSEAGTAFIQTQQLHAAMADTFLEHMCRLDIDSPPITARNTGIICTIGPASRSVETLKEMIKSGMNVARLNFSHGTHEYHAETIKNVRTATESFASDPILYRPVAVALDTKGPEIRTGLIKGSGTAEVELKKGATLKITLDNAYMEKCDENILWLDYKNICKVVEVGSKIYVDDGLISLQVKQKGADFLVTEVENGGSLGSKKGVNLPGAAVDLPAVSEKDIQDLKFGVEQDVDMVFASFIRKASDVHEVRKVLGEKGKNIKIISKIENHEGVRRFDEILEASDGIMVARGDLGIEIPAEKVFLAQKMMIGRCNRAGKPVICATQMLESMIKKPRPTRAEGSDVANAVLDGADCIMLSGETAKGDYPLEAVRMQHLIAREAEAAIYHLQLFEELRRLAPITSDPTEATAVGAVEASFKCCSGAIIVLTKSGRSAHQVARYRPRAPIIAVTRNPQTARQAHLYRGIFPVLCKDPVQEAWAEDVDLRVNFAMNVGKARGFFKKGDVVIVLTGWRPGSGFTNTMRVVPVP
How it was run: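 PKM2, human, >95% pure, 0.1 nM; PEP 0.5 mM (Km), ADP 0.1 mM; 50 mM imidazole pH 7.2, 50 mM KCl, 0.01% Tween 20, 0.05% BSA; 1 h RT; luciferase luminescence readout.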

CN(C)CCC(C#N)(c1ccccc1)c1ccccc1
inactive: Potency [1] > 11.4 µM | activity change, negative = inhibition [2] 6.93% | activity, negative = inhibition [3] 6.64% | Potency [4] > 46 µM | Potency [5] > 9.22 µM | activity change, negative = inhibition [6] 2.05% [at 11.4 µM] | outcome [7]

CC(=O)O[C@H]1CC[C@H]2[C@@H]3CCC4=C[C@@H](C5SCCS5)[C@H](OC(C)=O)C[C@]4(C)[C@H]3CC[C@@]12C
inactive: Potency [1] > 11.4 µM | activity change, negative = inhibition [2] -2.54% | activity, negative = inhibition [3] 0.282% | Potency [4] > 46 µM | Potency [5] > 9.22 µM | activity change, negative = inhibition [6] 5.72% [at 11.4 µM] | outcome [7]

COC(=O)c1c(C)ccc2c(O)c3c(cc12)C(=O)c1c2c(cc(O)c1C3=O)[C@@]1(C)O[C@@](C)(O2)[C@@H](O)[C@H](N(C)C)[C@H]1O
inactive: Potency [1] > 11.4 µM | activity change, negative = inhibition [8] -7.69% | activity, negative = inhibition [3] 10.6% | Potency [4] > 46 µM | Potency [5] > 9.22 µM | activity change, negative = inhibition [6] -7.99% [at 11.4 µM] | outcome [7]

C=C[C@@H]1CN2CC[C@H]1C[C@H]2[C@H](O)c1ccnc2ccccc12
active: Potency [10] 3.98 µM
inactive: Potency [1] > 11.4 µM | Potency [9] | activity change, negative = inhibition [8] 0.393% | activity, negative = inhibition [3] 3.16% | Potency [4] > 46 µM | Potency [5] > 9.22 µM | activity change, negative = inhibition [6] 5.22% [at 11.4 µM] | outcome [7]

O=C(O)[C@H]1CCN1
inactive: activity change, negative = inhibition [2] -3.07% [at 38 µM] | Potency [9] | activity change, negative = inhibition [8] 0.684% [at 38 µM] | activity, negative = inhibition [3] 3.4% [at 38 µM] | Potency [4] > 46 µM | Potency [5] > 46 µM | Potency [6] | outcome [7] | outcome [11] | Potency [12] | Potency [13] | outcome [14] | Potency [15] | outcome [16] | outcome [17]

CS(=O)(=O)O[C@H]1CN2CCC1CC2
inactive: Potency [1] > 11.4 µM | Potency [9] | activity change, negative = inhibition [8] -10.5% | activity, negative = inhibition [3] -2.65% | Potency [4] > 46 µM | Potency [5] > 9.22 µM | activity change, negative = inhibition [6] 2.61% [at 11.4 µM] | outcome [7]

O=C(O)C[C@H]1OCC=C2CN3CC[C@]45c6ccccc6N[C@@H]4[C@H]1[C@H]2C[C@H]35
inactive: Potency [1] > 11.4 µM | activity change, negative = inhibition [2] 0.952% | activity change, negative = inhibition [8] -1.05% | Potency [4] > 46 µM | activity change, negative = inhibition [6] 8.39% [at 11.4 µM] | outcome [7]
